Bioassay records as filed in PubChem BioAssay.
VHR inh color = blocks the human dual specificity phosphatase VHR1; recombinant VHR phosphatase, colorimetric substrate read-out; 50,000 tested, 0.7% active; inhibition, % at 20 µM; P51452; in the data active = inhibition above about 60%
Target sequence (P51452 whole entry, looked up): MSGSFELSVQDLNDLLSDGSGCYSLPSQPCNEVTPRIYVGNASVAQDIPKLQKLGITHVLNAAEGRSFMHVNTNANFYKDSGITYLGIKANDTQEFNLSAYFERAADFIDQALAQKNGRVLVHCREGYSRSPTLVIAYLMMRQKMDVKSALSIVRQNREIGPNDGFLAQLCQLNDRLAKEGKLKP
Active calls of the source: *. This is one part of a sample in which hits are shown more often than they occur.

SMILES	VHR inh color
COc1ccc(C(=O)Nc2ccc(O)c(-c3nc4cc(C)c(C)cc4o3)c2)cc1[N+](=O)[O-]	3.0
COc1cc(C(=O)Nc2ccc(C(=O)OC3CCCCC3)cc2)cc(OC)c1OC	29.8
Cc1[nH]c2ccccc2c1/C=C/c1nc2ccccc2c(=O)n1-c1ccc([N+](=O)[O-])cc1	8.3
CCCC1=NN2C(=N)/C(=C/c3ccc(OCc4ccccc4Cl)cc3)C(=O)N=C2S1	3.2
COc1ccc(CC(C)(C)NC(=O)c2ccccc2)cc1	-22.8
COc1ccc(C2CC(=O)Nc3c2cc(Br)c2ccccc32)c(OC)c1 (stereo unspecified)	111.6*
O=C(CN1C(=O)c2ccccc2C1=O)Nc1ccc(O)cc1C(=O)O	-8.7
O=C(/C=C/c1ccc2c(c1)OCO2)Nc1ccccc1I	2.2
CCOc1ccccc1/C=C1\C(=O)NC(=O)N(c2ccc(Br)c(C)c2)C1=O	0.8
CCc1ccc(C2Nc3ccccc3NC3=C2C(=O)CC(c2ccc(OC)c(OC)c2)C3)cc1 (stereo unspecified)	115.4*
Cc1ccc(NC(=O)CC2CCCCC2)cc1	6.1
CCCC1=NN2C(=N)/C(=C/c3ccc4c(c3)OCO4)C(=O)N=C2S1	104.6*
CCOc1cc(C2C(C(=O)OCC3CCCO3)=C(C)NC3=C2C(=O)CCC3)cc([N+](=O)[O-])c1O (stereo unspecified)	-12.0
O=C(NCc1cccnc1)c1ccc(C#Cc2ccccc2)cc1	-5.7
Cc1ccc(-c2ccccc2)n1-c1ccc(C(=O)O)cc1	6.2
C=CCN1C(=O)/C(=C\c2ccc(OCC(=O)O)c(OC)c2)C(=O)NC1=S	7.2
CCC(C)C(NC(=S)Nc1ccccc1)C(=O)O (stereo unspecified)	98.4*
O=C(/C=C/c1ccco1)Nc1ccc(O)c(-c2nc3ccccc3o2)c1	17.5
O=C(O)c1cccc(-c2ccc(/C=N/Nc3ccc([N+](=O)[O-])cn3)o2)c1	90.4*
COC(=O)c1ccc(C2Nc3cc(C)c(C)cc3NC3=C2C(=O)CC(C)(C)C3)cc1 (stereo unspecified)	6.2
O=C(Cn1cc(C=C2C(=O)NC(=S)NC2=O)c2ccccc21)Nc1ccccc1	13.0
Cc1ccc([N+](=O)[O-])cc1-c1[nH]c(-c2cccc(O)c2)nc1-c1ccccc1	2.7
C=CCN1C(=O)/C(=C\c2ccc(-c3ccc(Br)cc3)o2)C(=O)NC1=S	81.3
Cc1ccc2c(c1)NC(c1ccc3c(c1)OCO3)C1=C(CC(c3ccccc3)CC1=O)N2 (stereo unspecified)	117.5*
CCN(CC)c1ccc(/C=C2\C(=O)NC(=S)N(c3cccc(Br)c3)C2=O)o1	-8.1
SMILES	VHR inh color
O=C1c2ccccc2C(=O)N1CC(O)Cn1c2ccccc2c2ccccc21 (stereo unspecified)	-4.4
CNC(=O)CN(c1ccc(C)cc1)S(=O)(=O)c1ccc(OC)c(OC)c1	-17.1
COc1ccc(/C=C2\SC(N3CCC(C)CC3)=NC2=O)cc1OC	7.6
Cc1nnc(NC(=O)c2cc(Cl)cc(Cl)c2)s1	-3.2
CSc1ccc(C2Nc3ccccc3NC3=C2C(=O)CC(c2ccc4c(c2)OCO4)C3)cc1 (stereo unspecified)	-12.6
O=C1CC(c2ccc(F)c(Br)c2)c2ccc3ccccc3c2N1 (stereo unspecified)	-7.6
O=C1NC(=O)N(c2ccc(Cl)cc2)C(=O)/C1=C\c1ccc(N2CCCC2)cc1	70.5*
COC(=O)C1=NN(C(=O)OC(C)(C)C)C(O)(C(C)(C)C)C1 (stereo unspecified)	-2.8
O=C1C=C/C(=N\S(=O)(=O)c2ccccc2)C=C1Cl	24.0
C=CCN1C(=O)/C(=C\c2cn(Cc3ccc([N+](=O)[O-])cc3)c3ccccc23)C(=O)NC1=S	82.9*
CCCOC(=O)c1ccc(NC(=O)c2ccc(-c3cccc(Cl)c3)o2)cc1	109.3*
Cc1ccccc1NC(=O)c1c(NC(=O)C(C)(C)C)sc2c1CCCC2	-2.3
C=CCN1C(=O)/C(=C\C=C\c2ccccc2)SC1=S	-25.8
COc1cccc(CN2CCN(Cc3ccccn3)CC2)c1	9.5
O=C(c1ccccc1F)N1CCN(c2cccc(Cl)c2)CC1	-7.4
Cc1ccc(C2=C/C(=C\c3cc([N+](=O)[O-])ccc3Cl)C(=O)O2)cc1	6.8
O=C(Nc1ccc(Nc2ccccc2)cc1)c1cccc(Cl)c1	-0.9
Cc1c(Cc2ccccc2)c(=O)oc2c(C)c(OCC(=O)N(C)C)ccc12	-3.7
COc1ccccc1N1C(=O)C(=Cc2cccn2C)C(=O)NC1=S	76.6*
O=C(Nc1cccc2ccccc12)C1(c2ccccc2)CC1(Cl)Cl (stereo unspecified)	117.7*
O=C(CSc1nnc(-c2ccco2)n1-c1ccccc1)Nc1cccc([N+](=O)[O-])c1	-2.6
CCN(CC)CCCCCOc1ccccc1C	6.1
CCC1CCc2c(sc(NC(=O)C3C4CCC(C4)C3C(=O)O)c2C(=O)OC(C)C)C1 (stereo unspecified)	-10.4
Cc1cc2c(cc1C)NC(c1c(F)cccc1F)C1=C(CC(C)(C)CC1=O)N2 (stereo unspecified)	-8.8
COc1ccc(C2CC(=O)C3=C(C2)Nc2ccccc2NC3c2cccc(Br)c2)cc1 (stereo unspecified)	1.0
SMILES	VHR inh color
COc1cccc(N2C(=O)CC(N3CCCCC3)C2=O)c1 (stereo unspecified)	101.2*
C=CCN1C(=O)/C(=C\c2cn(C)c3ccccc23)C(=O)NC1=S	8.4
COc1ccccc1/C=C1\C=C(c2ccc(Cl)cc2)OC1=O	-8.9
CCOc1ccccc1N(CC(=O)Nc1cccc(C(F)(F)F)c1)S(=O)(=O)c1ccccc1	-2.3
COc1ccc(Cl)cc1/C=C1\C(=O)NC(=O)N(c2cc(C)cc(C)c2)C1=O	5.3
O=C1C(=O)c2ccccc2C(Cl)=C1Cl	-6.6
O=C(Nc1ccc([N+](=O)[O-])cc1)C1C(c2ccccc2)=C1c1ccccc1	-0.9
CCCN(CCC)C(=O)c1cnn(-c2ccccc2)c1NC(=O)c1cccc(F)c1	19.4
NC(=O)CNC(=O)c1ccc(C#CC2(O)CCCCC2)cc1	-10.7
CC(C)c1ccc(N2C(=O)NC(=O)/C(=C/c3ccc4c(c3)OCO4)C2=O)cc1	27.2
Cc1ccc(S(=O)(=O)N2CCN(Cc3cccn3C)CC2)cc1	6.9
CC(C(=O)NN)C1=NC(C)(C)Cc2ccccc21 (stereo unspecified)	17.1
O=C(O)C(Cc1ccccc1)NC(=S)Nc1ccccc1 (stereo unspecified)	98.9*
CCN1C(=O)/C(=C\c2ccc(OS(=O)(=O)c3ccccc3[N+](=O)[O-])c(OC)c2)SC1=S	-2.3
O=C(O)CSCC(NC(=S)Nc1ccccc1)C(=O)O (stereo unspecified)	-3.6
COc1ccc(S(=O)(=O)N(CC(=O)Nc2ccc(C)cc2C)Cc2ccccc2)cc1OC	-3.0
Cc1ccccc1NC(=O)CC1CCCCC1	39.2
CCN(CC)CCCCCCOc1ccc(F)cc1	-12.9
CCOc1ccc(N2C(=O)NC(=O)/C(=C\c3ccc(C)o3)C2=O)cc1	-0.1
CCOC(=O)C1=CC2(SC=C(C(=O)OCC)S2)C2=C(S1)C(C)(C)N(C(=O)CC)c1ccc(C)cc12 (stereo unspecified)	-40.0
CCC1=NN2C(=N)/C(=C/c3ccc(OCCOc4cccc(OC)c4)c(OC)c3)C(=O)N=C2S1	-10.8
COc1cc(OC)cc(C(=O)Nc2sc3c(c2C(N)=O)CCC(C)C3)c1 (stereo unspecified)	25.0
O=C(O)COc1ccccc1/C=C1/SC(=S)N(NC(=O)c2ccc(Cl)cc2)C1=O	-5.8
CCOC(=O)C1=NNC(C(=O)c2ccc(OC)cc2)C1c1ccccc1Cl (stereo unspecified)	104.7*
CCN(CC)c1ccc(NC(=O)c2ccc(-c3cccc(Cl)c3)o2)cc1	-23.3
NC(=O)C1CCN(C(=O)c2cccc(I)c2)CC1	-3.6
